High-throughput results from PubChem BioAssay.
The list is not random: actives were taken first. Their share in the collection is about 1.1%.
CIT2 TOR yeast – modulators of CIT2-GFP expression in yeast, primary screen, S. cerevisiae, GFP fusion, multiplex flow cytometry, MLPCN library; S. cerevisiae CIT2-GFP strain, 3 h; 100 means same as DMSO wells; GFP response vs DMSO, % at 10 µM; 0.065% of 320,000 active; AID 2029, 2009;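 active = GFP response relative to DMSO above a set limit, near the screen mean plus 3 SD, cut at about 150% in these data; inconclusive = Fewer than 70 cells measured for a yeast strain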;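 note: ratio of well median GFP fluorescence to mean of DMSO wells on the plate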
LAP4-GFP MLPCN – modulators of LAP4-GFP expression in yeast, primary screen, S. cerevisiae, multiplex flow cytometry, MLPCN library | 3 h; median GFP as percent of DMSO wells | GFP response vs DMSO, % at 10 µM | 0.34% of 320,000 active;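 active = GFP response vs DMSO above a set limit, about the screen mean plus 3 SD, cut at about 150% in these data; inconclusive = under 70 cell events counted for the yeast strain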
VLA-4 inh – inhibition in human VLA-4 binding assay, primary screen, VLA-4 allosteric modulator project, MLPCN library, flow cytometry, VLA-4 expressing cells. 0.2% of 330,000 active. inhibition, % (about 7 µM as worked out from the volumes in the protocol). AID 2557, 2010. Integrin alpha-4 (Homo sapiens), P13612. ligand binding flow cytometry; in the data active = inhibition above about 50%
RPL19A TOR yeast – RPL19A-GFP expression modulators in yeast, primary screen, cell-based, S. cerevisiae, multiplex flow cytometry, MLPCN | percent response vs DMSO, % at 10 µM | S. cerevisiae RPL19A-GFP strain, 3 h; hits give low values | 0.3% of 330,000 active;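 active = percent response vs DMSO below 50%; inconclusive = fewer than 70 events counted for the yeast strain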;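 note: median channel GFP fluorescence of the barcoded RPL19A-GFP strain; lower means less RPL19A-GFP as with rapamycin TOR inhibition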
AGP1-GFP MLPCN – modulators of AGP1-GFP expression in yeast TOR pathway, primary screen, cell-based, multiplex flow cytometry, S. cerevisiae, MLPCN library; 3 h; GFP as percent of DMSO wells; GFP response vs DMSO, % at 10 µM; 0.02% of 320,000 active; AID 2066, 2009;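 active = GFP response relative to DMSO above a set limit, near screen average plus 3 SD, cut at about 150% in these data; inconclusive = fewer than 70 cells counted for the yeast strain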;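 note: median GFP channel fluorescence of the gated AGP1 strain per well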
MEP2-GFP yeast – modulators of MEP2-GFP levels in yeast, primary screen, S. cerevisiae, multiplex flow cytometry, MLPCN library; GFP response vs DMSO, % at 10 µM; 0.51% of 330,000 active; S. cerevisiae MEP2-GFP strain, 3 h; 100% = DMSO control level;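 active = GFP response versus DMSO above a set limit, roughly screen mean plus 3 SD, cut at about 180% in these data; inconclusive = fewer than 70 cells counted for a yeast strain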;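 note: median GFP fluorescence of the barcode-gated MEP2-GFP cells per well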
Hits are given with their value; i = inactive; ? = inconclusive; nt = no result shown; [ ] = remark or other dose.

SMILES	CIT2 TOR yeast	LAP4-GFP MLPCN	VLA-4 inh	RPL19A TOR yeast	AGP1-GFP MLPCN	MEP2-GFP yeast
CCN1C(=O)/C(=C\c2cccc(OC(=O)c3ccco3)c2)SC1=S	?	i	i	47[may fluoresce violet]	?	?
Cc1cc(C)n2nc(C(=O)NC(c3ccccc3)c3ccccc3)nc2n1	i	i	i	i	i	180.3
O=c1cc(N2CCc3ccccc3C2)[nH]c(=O)n1C1CCCCC1	?	i	i	i	nt	197.9[may fluoresce violet]
CCN(CC)CCCN(Cc1cc2cc3c(cc2[nH]c1=O)OCO3)C(=S)Nc1ccccc1	i	153	i	i	i	i
CSc1nc(N)nc2c1ncn2CC(=O)Nc1ccc(C)c(C)c1	i	i	i	i	i	i
CC1CC(NC(=O)c2cc3c(=O)n4ccccc4nc3n2C)CC(C)(C)C1 (stereo not drawn)	?	i	i	26.1[may fluoresce violet]	?	i
Cc1cc(OC(=O)c2cc(Cl)ccc2Cl)c([N+](=O)[O-])c(=O)[nH]1	i	i	i	i	i	i
CC1CCCCC1NC(=O)c1cccc(NC2=NC3CS(=O)(=O)CC3S2)c1 (stereo not drawn)	i	i	i	i	i	i
Cc1nc2ccccc2n2c(O)c(CC(=O)O)cc12	i	i	i	i	i	196
O=C(O)c1cccc(NC(=S)NC(=O)c2cccc(OCc3ccccc3)c2)c1	i	i	i	i	i	i
COc1cc(-c2nnc3sc(C4CCCCC4)nn23)cc(OC)c1OC	?	i	i	43[may fluoresce violet]	nt	546[may fluoresce violet]
CCNC(=O)NC(=O)CSc1nc2ccccc2n1CC(C)C	?	i	i	41.9[may fluoresce violet]	i	388.2[may fluoresce violet]
[S-]c1nnc(-c2ccc(Br)cc2)n1-c1ccccc1.[Zn+2]	i	i	i	i	i	i
CCS(=O)(=O)C1=NN2C(=N)/C(=C\c3ccc(OCCOc4cccc(OC)c4)c(OC)c3)C(=O)N=C2S1	i	i	i	i	i	i
Cc1ccccc1NC(=O)c1ccccc1N(C)S(=O)(=O)c1ccccc1	i	i	i	i	i	i
CS(=O)(=O)c1ccc(Cl)c(C(=O)Nc2ccc3nc(N4CCOCC4)sc3c2)c1	i	i	i	i	i	i
O=C(O)CCC(=O)NNc1ncnc2ccccc12	i	i	50	i	i	i
CC1CCCCN1CCNC(=O)c1ccc2c(=O)n(Cc3ccc(Cl)cc3)c(=S)[nH]c2c1 (stereo not drawn)	i	i	i	i	i	i
Cc1cc(C)c(C(=O)C(C)OC(=O)c2ccc(Cl)nc2)cc1C (stereo not drawn)	i	i	i	i	i	i
O=C(Nc1ncccc1Cl)c1cc2ccccc2o1	i	i	i	i	i	i
Cc1[nH]c2ccccc2c1/C=N/NC(=O)c1cccc(Br)c1	i	i	i	i	i	i
CNC(=O)CSc1ncnc2c1cnn2-c1ccccc1	i	i	i	i	i	i
COc1ccc(N2CCN(C(=O)CCCCn3c(=O)[nH]c4ccsc4c3=O)CC2)cc1	i	i	i	i	i	i
CCCCS(=O)(=O)/C=C\C1C2C=CC(C2)C1S(=O)(=O)CCCC (stereo not drawn)	i	i	i	i	nt	i
CCc1ccc(NC(=O)CCC(=O)c2ccccc2)cc1	i	i	i	i	i	i
SMILES	CIT2 TOR yeast	LAP4-GFP MLPCN	VLA-4 inh	RPL19A TOR yeast	AGP1-GFP MLPCN	MEP2-GFP yeast
N#Cc1c(N)n(-c2ccc(C(=O)O)cc2)c2nc3ccccc3nc12	?	i	i	i	?	209[may fluoresce violet]
CCN1CCN(CCCNC(=O)C2CCCN(c3nnc(-n4cccc4)s3)C2)CC1 (stereo not drawn)	?	i	i	43.2[may fluoresce violet]	?	393.4[may fluoresce violet]
COc1cccc(Nc2nc(N)c([N+](=O)[O-])c(N3CCOCC3)n2)c1	?	i	i	i	i	214[may fluoresce violet]
COc1ccc(N2CCN(C(=O)Cn3c(=O)[nH]c4ccsc4c3=O)CC2)cc1	?	i	i	45[may fluoresce violet]	?	573[may fluoresce violet]
CCN(CC)C(=O)C1=C(C)NC(=S)NC1c1cccs1 (stereo not drawn)	?	i	i	i	i	275.5[may fluoresce violet]
CC(=O)Oc1ccc(-c2nc(-c3cccnc3)no2)cc1	?	i	i	i	i	226.6[may fluoresce violet]
COc1ccc(CNc2nc(-c3cccnc3)nn2C(C)=O)cc1	i	i	i	i	i	i
CCOC(=O)c1cnc2c(C#N)c(C)nn2c1C	?	i	i	i	i	343[may fluoresce violet]
